Inconclusive results are not listed. Activity calls are given as the source filed them. Unless noted, the call rests on the fitted dose curve; in most records, active means well fitted curve in either direction with a large enough effect (not every such curve was filed as active); inconclusive means small, poorly fitted or top-dose-only effect, or another doubt; inactive means flat fitted curve, though single readings scatter.
Tests used:
[1] = biological target: Lysosomal acid glucosylceramidase (Homo sapiens) (UniProt P04062); experiment: Glucocerebrosidase-p2 (AID 348; in the data active means potency below about 10 µM; further: potency means the concentration at half of the fitted maximal effect); settings: purified GBA, blue fluorogenic substrate, 40 min
Chain of Lysosomal acid glucosylceramidase (Homo sapiens) (P04062 whole entry, looked up): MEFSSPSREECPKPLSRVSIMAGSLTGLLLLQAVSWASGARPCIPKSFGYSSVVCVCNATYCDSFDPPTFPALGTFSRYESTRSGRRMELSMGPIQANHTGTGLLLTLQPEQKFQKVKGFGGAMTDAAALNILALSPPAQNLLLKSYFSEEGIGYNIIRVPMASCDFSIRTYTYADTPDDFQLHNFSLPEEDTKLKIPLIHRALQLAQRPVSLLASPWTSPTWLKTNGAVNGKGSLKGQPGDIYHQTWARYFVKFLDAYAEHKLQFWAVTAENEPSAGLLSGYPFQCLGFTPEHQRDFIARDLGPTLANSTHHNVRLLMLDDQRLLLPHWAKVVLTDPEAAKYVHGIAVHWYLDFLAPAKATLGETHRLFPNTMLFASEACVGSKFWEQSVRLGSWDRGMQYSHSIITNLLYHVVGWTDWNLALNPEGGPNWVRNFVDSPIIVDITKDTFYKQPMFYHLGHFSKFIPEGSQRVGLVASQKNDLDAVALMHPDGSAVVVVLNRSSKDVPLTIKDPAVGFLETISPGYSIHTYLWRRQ
Outline: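 Compounds titrated from 0.6 nM upwards against 0.2 nM enzyme in pH 5.9 citric acid/KH2PO4, taurocholate, tween-20; blue fluorogenic substrate 80 uM, 40 min room temperature, stopped and read Ex 365/Em 440 for AC50.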

[2] = AP1 Signaling Pathway (AID 357); settings: ME-180 AP-1-bla reporter, EGF-induced, beta-lactamase ratio, 5 h; at 7.69 µM (top of the series) unless noted; further: on the % scale 0 is the no-effect control and ±100 the full control effect
Outline: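 ME-180 cells with beta-lactamase reporter under AP-1 response element, stimulated with EC50 EGF; compounds tested in titration series, 5 h at 37 °C. CCF4 substrate added 2.5 h at room temperature; 460/530 nm emission ratio gave %activity and AC50.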

[3] = biological target: Cytochrome P450 1A2 (Homo sapiens) (UniProt P05177); experiment: p450-cyp1a2 (AID 410; calls by dose curve; further: potency means the concentration at half of the fitted maximal effect;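 on activity change, negative = inhibition: -100% = full effect of reference inhibitor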); settings: recombinant CYP1A2, luciferin-ME demethylation, luminescence; series mostly up to 11.4 µM
Chain of Cytochrome P450 1A2 (Homo sapiens) (P05177 whole entry, looked up): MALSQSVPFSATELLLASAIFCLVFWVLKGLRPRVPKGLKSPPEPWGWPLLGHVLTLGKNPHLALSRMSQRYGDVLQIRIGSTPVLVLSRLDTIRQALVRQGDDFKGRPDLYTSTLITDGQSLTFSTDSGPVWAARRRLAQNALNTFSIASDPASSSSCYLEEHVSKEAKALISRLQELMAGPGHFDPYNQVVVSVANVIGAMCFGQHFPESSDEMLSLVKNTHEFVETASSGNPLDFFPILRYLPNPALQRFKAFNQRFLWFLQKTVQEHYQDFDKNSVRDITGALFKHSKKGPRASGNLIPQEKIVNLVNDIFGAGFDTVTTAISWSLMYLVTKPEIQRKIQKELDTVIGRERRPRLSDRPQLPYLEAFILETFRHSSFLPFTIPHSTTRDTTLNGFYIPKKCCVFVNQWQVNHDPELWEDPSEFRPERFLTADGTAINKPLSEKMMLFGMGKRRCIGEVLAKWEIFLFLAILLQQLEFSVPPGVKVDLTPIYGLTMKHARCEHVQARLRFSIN
Outline: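 20nM CYP1A2 with 100uM Luciferin-ME (at Km) in 100mM KPO4; compound preincubated 10 min, NADPH regeneration added, 60 min at room temperature. Luciferin quantified by luminescence after detection reagent; normalized to 57 uM furafylline.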

[4] = Stat Signaling Pathway (AID 446); settings: ME-180 (cervical carcinoma) SIE beta-lactamase reporter, IL-6 stimulated, 5 h; at 7.69 µM (top of the series) unless noted;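 further: ME-180 cervical cancer cells given 40 pM IL-6 alongside compound; SIE-controlled beta-lactamase reporter measured as 460/530 nm FRET emission ratio; on the % scale 0 is the no-effect control and ±100 the full control effect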
Outline: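 IL-6/STAT signaling read in ME-180 cells via an SIE beta-lactamase reporter. Stimulus was 40 pM IL-6 (its AC50) for 5 hrs, so both activation and inhibition register.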

[5] = biological target: Glucocorticoid receptor (Homo sapiens) (UniProt P04150); experiment: GR-GFP Redistribution (AID 450;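 active means compounds whose dose series gives a full or clear partial fitted curve of increased nuclear translocation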; further: potency means the concentration at half of the fitted maximal effect); settings: U2OS GR-GFP nuclear translocation, laser cytometry, 2 h
Chain of Glucocorticoid receptor (Homo sapiens) (P04150 whole entry, looked up, the tested form may be a part): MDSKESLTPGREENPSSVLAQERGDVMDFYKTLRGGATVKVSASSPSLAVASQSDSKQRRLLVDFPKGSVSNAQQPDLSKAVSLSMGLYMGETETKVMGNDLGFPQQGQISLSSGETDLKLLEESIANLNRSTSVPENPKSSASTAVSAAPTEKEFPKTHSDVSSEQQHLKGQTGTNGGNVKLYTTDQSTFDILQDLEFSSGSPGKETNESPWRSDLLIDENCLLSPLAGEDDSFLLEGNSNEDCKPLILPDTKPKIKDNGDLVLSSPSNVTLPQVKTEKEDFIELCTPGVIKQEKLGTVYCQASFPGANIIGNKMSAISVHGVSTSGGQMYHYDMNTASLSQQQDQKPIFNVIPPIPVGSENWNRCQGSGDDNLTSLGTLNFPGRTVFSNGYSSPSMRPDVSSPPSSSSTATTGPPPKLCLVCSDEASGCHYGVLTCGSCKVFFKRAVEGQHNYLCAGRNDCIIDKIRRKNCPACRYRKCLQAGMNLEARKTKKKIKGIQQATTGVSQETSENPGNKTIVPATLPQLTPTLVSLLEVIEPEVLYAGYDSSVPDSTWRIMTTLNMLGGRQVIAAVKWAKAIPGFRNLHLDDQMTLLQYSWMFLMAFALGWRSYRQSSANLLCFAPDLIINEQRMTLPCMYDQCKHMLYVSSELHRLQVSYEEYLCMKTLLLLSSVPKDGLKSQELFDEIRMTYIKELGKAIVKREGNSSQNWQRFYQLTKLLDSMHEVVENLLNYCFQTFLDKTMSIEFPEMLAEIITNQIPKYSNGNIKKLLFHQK

[6] = biological target: Glucocorticoid receptor (Homo sapiens) (UniProt P04150); experiment: GR-EFC Redistribution (AID 451; calls by dose curve; further: potency means the concentration at half of the fitted maximal effect); settings: CHO-K1 GR-EFC translocation, beta-gal luminescence, 2 h
Outline: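 Translocation of GR-ED fusion to nuclear EA restores b-gal, read by luminescence after 1 h room-temperature detection. Engineered CHO-K1 biosensor cells, 1,000/well, exposed 2 h at 37 C to titrations up to 46 uM final.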

[7] = biological target: Mitogen-activated protein kinase 10 (Mus musculus) (UniProt Q61831); experiment: JNK3 AlphaScreen Assay (AID 530); settings: JNK3 lysate, c-Jun phosphorylation; series mostly up to 11.4 µM;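 further: kinase came from lysate of stimulated human HepG2 cells; signal reports phosphorylation of biotinylated GST-cJun 1-79 at Ser73 with 10 µM ATP; on the % scale 0 is the no-effect control and ±100 the full control effect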
Outline: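 Compound titrations were preincubated 15 minutes at room temperature with substrate, antibody and pre-activated JNK3-containing HepG2 lysate. Reactions were started with 10 uM ATP and stopped with EDTA-containing bead buffer for AlphaScreen detection.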

[8] = biological target: 3',5'-cyclic-AMP phosphodiesterase 4B (Homo sapiens) (UniProt Q07343); experiment: qHTS Assay for Inhibitors of PDE-IV (AID 607; active means well fitted activation curve with a large enough effect in the main read-out, with a control signal flat, not every such curve was filed as active; further: % of control where 0% means no effect); settings: HEK293 ACTOne CNG channel cells, membrane potential fluorescence; series mostly up to 22.9 µM
Chain of 3',5'-cyclic-AMP phosphodiesterase 4B (Homo sapiens) (Q07343 whole entry, looked up): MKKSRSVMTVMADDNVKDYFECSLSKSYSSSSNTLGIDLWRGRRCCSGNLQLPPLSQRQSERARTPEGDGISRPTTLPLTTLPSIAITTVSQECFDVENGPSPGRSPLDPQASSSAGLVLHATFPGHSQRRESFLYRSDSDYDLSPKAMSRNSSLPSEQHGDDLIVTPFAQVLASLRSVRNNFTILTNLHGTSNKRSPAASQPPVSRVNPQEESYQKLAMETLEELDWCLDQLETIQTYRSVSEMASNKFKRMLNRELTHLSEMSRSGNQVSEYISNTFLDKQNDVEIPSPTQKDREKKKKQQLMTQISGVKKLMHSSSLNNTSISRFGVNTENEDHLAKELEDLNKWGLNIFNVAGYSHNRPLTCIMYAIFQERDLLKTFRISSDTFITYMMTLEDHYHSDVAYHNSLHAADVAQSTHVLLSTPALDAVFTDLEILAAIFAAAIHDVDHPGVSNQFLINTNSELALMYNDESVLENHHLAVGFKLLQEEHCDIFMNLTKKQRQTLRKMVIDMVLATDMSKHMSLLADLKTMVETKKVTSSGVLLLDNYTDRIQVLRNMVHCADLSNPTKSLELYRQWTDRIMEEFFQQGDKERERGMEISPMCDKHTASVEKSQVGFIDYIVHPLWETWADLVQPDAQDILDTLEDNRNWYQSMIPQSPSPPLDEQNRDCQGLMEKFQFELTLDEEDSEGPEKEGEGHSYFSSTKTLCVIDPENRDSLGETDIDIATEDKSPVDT
Outline: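 Live HEK293 cells with a modified cyclic nucleotide-gated (CNG) channel report intracellular cAMP via membrane-potential dye fluorescence (ex 535/em 590 nm). Endogenous PDE-IV was targeted. Compounds were tested at up to 22.9 uM final; RO 20-1724 100 uM served as control.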

C[C@@]12CC[C@@H]3[C@H](CCC4=CC(=O)CC[C@]43C)[C@@H]1CC[C@@H]2C(=O)Cn1cnc2c(=S)nc[nH]c21
inactive: Potency [1] > 11.4 µM | activity change, negative = inhibition [2] 2.82% | Potency [3] | activity, negative = inhibition [4] -2.06% | Potency [5] > 46 µM | Potency [6] > 9.22 µM | Potency [7] | Potency [8]

O=C1c2cc([N+](=O)[O-])ccc2-c2ccc3c4ccc5c6c(ccc(c7ccc1c2c73)c64)C(=O)c1cc([N+](=O)[O-])ccc1-5
active: Potency [3] 0.794 µM
inactive: Potency [1] > 11.4 µM | activity change, negative = inhibition [2] 0.115% | activity, negative = inhibition [4] 9.03% | Potency [5] > 46 µM | Potency [6] > 9.22 µM | Potency [7] | Potency [8]

CC(C)C12CC[C@@]3(CC[C@H]4[C@@](C)(CCC[C@]4(C)C(=O)O)[C@@H]3C1)[C@@H](CN)C2
inactive: Potency [1] > 11.4 µM | activity change, negative = inhibition [2] -3.83% | Potency [3] | activity, negative = inhibition [4] 1.18% | Potency [5] > 46 µM | Potency [6] > 9.22 µM | Potency [7] | Potency [8]

CC(C)c1ccc(/C(C(=O)O)=C(\O)C(=O)O)cc1
inactive: Potency [1] > 11.4 µM | activity change, negative = inhibition [2] -1.43% | Potency [3] | activity, negative = inhibition [4] -0.351% | Potency [5] > 46 µM | Potency [6] > 9.22 µM | Potency [7] | Potency [8]

Cc1ncn(-c2ccccc2O)c1C
active: Potency [3] 0.794 µM
inactive: Potency [1] > 11.4 µM | activity change, negative = inhibition [2] 4.1% | activity, negative = inhibition [4] 6.2% | Potency [5] > 46 µM | Potency [6] > 9.22 µM | Potency [7] | Potency [8]

CCc1ncc(CO)n1Cc1cccc2ccccc12
inactive: Potency [1] > 11.4 µM | activity change, negative = inhibition [2] 11.3% | Potency [3] | activity, negative = inhibition [4] 10.1% | Potency [5] > 46 µM | Potency [6] > 9.22 µM | Potency [7] | Potency [8]

C[C@H](CCC(=O)O)[C@H]1CC[C@]2(C)[C@@H]3C(=O)C[C@H]4C(C)(C)[C@@H](O)CC[C@]4(C)[C@H]3C(=O)C[C@@]12C
inactive: Potency [1] > 11.4 µM | activity change, negative = inhibition [2] 4.2% | Potency [3] | activity, negative = inhibition [4] 8.37% | Potency [5] > 46 µM | Potency [6] > 9.22 µM | Potency [7] | Potency [8]

N/N=C1/CC(=O)NC(=O)N1
inactive: Potency [1] > 11.4 µM | activity change, negative = inhibition [2] 2.16% | activity, negative = inhibition [4] -13% | Potency [5] > 46 µM | Potency [6] > 9.22 µM | Potency [7] | Potency [8]
active: Potency [3] 0.631 µM

COc1ccc2cc1Oc1ccc(cc1)C[C@@H]1c3c(cc(OC)c4c3Oc3cc5c(cc3O4)CCN[C@H]5C2)CCN1C
inactive: Potency [1] > 11.4 µM | activity change, negative = inhibition [2] -4.55% | Potency [3] | activity, negative = inhibition [4] 14.2% | Potency [5] > 46 µM | Potency [6] > 9.22 µM | Potency [7] | Potency [8]

N#CC[N+]1(Cc2ccccn2)CCCC1
inactive: Potency [1] > 11.4 µM | activity change, negative = inhibition [2] -12.2% | activity change, negative = inhibition [3] 3.4% [at 2.29 µM] | activity, negative = inhibition [4] -1.41% | Potency [5] > 46 µM | Potency [6] > 9.22 µM | Potency [7] | Potency [8]

CC(C)C(=O)C(C)(C)CCc1ccccn1
active: Potency [3] 2.51 µM
inactive: Potency [1] > 11.4 µM | activity change, negative = inhibition [2] 27.3% | activity, negative = inhibition [4] 1.04% | Potency [5] > 46 µM | Potency [6] > 9.22 µM | Potency [7] | Potency [8]

OC[C@@H]1O[C@H](n2cnc3c(/C=C(\O)c4ccccc4)ncnc32)[C@H](O)[C@@H]1O
active: Potency [3] 0.501 µM
inactive: Potency [1] > 11.4 µM | activity change, negative = inhibition [2] -7.91% | activity, negative = inhibition [4] -0.249% | Potency [5] > 46 µM | Potency [6] > 9.22 µM | Potency [7] | Potency [8]

N=C1CCC[C@@H]1C(=S)SCCC(N)=O
active: Potency [3] 3.16 µM
inactive: Potency [1] > 11.4 µM | activity change, negative = inhibition [2] -7.71% | activity, negative = inhibition [4] -12.4% | Potency [5] > 46 µM | Potency [6] > 9.22 µM | Potency [7] | Potency [8]

C[C@@H]1c2ccccc2Cn2cc3c(c21)C(=O)c1cccc(OP(=O)(O)OCc2ccccc2)c1C3=O
active: Potency [3] 3.16 µM
inactive: Potency [1] > 11.4 µM | activity change, negative = inhibition [2] -3.62% | activity, negative = inhibition [4] -19.6% | Potency [5] > 46 µM | Potency [6] > 9.22 µM | Potency [7] | Potency [8]

N[C@@H](Cc1cccnn1)C(=O)O
active: Potency [3] 3.16 µM
inactive: Potency [1] > 11.4 µM | activity change, negative = inhibition [2] 2.23% | activity, negative = inhibition [4] 2.86% | Potency [5] > 46 µM | Potency [6] > 9.22 µM | Potency [7] | Potency [8]
